ALR H2O2 inh – human ALR oxidase inhibition via reduced H2O2; P55789; purified ALR, DTT oxidation, H2O2 HRP-luminol luminescence; inhibition, % (test concentration not listed); 290,000 compounds, 3.8% hits; AID 485317;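 active means mean replicate inhibition above about 79%, with every replicate also reaching it, limit read from the data; inconclusive means only one of the two criteria met; inactive means mean below limit and not every replicate reaching it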
Target sequence (P55789 whole entry, looked up): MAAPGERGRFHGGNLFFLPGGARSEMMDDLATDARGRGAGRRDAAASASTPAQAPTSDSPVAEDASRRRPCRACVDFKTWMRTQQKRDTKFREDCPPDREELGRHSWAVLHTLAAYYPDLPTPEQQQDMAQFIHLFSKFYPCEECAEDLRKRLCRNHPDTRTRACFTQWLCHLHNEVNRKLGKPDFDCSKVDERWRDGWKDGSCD
Cardio protect – modulators protecting cardiomyocytes from myocardial damage; H9c2 cardiomyocytes, H2O2 injury protection, ATPLite, 2 h; protection from H2O2 cell death, % at 20 µM; 360,000 compounds, 0.63% hits; AID 588492;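 active means compounds giving at least 50% protection of heart cells from peroxide-induced death in the single-dose screen, raw or plate-pattern-corrected value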;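 further: 0% = DMSO wells with peroxide and 100% = DMSO wells without peroxide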
NTR1 ag – activates human neurotensin receptor 1; activation, % at 20 µM; NTR1-U2OS beta-arrestin-GFP spot imaging, agonist mode; P30989; 330,000 compounds, 0.17% hits;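 active means activation at or above 40% of the spot to cytoplasm intensity ratio, with at least 20 cells analyzed; inconclusive means wells under 20 cells, flagged as cytotoxic or low count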;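 further: 0% = DMSO without peptide and 100% = 100 nM NTR1 peptide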
Target sequence (P30989 whole entry, looked up): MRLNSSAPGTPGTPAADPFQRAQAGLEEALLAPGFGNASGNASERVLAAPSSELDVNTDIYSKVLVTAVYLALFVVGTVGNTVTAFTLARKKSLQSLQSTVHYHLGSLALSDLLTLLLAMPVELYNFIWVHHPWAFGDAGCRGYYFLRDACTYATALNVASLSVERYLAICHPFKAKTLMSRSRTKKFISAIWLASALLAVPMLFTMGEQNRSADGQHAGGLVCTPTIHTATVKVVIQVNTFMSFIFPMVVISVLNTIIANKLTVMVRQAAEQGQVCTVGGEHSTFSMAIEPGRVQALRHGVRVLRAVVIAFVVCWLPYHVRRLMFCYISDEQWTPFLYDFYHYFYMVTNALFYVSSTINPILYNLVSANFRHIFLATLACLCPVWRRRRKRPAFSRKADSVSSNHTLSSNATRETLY
SUMO HTRF inh – SUMOylation inhibition; HTRF SUMOylation assay, SAE1/SAE2 + UBC9, in vitro; inhibition, % at 35 µM; 290,000 compounds, 0.36% hits; AID 2006; in the data active means inhibition above about 50%, passing the limit was not always enough; inconclusive means no clear call, values can overlap the other calls
Starred values were filed as active, the others as inactive; ? = inconclusive; · = not tested or not shown. An excerpt weighted towards active compounds, which were near 3.9% of everything screened.

SMILES | ALR H2O2 inh | Cardio protect | NTR1 ag | SUMO HTRF inh
CCC(c1nnnn1Cc1ccc2c(c1)OCO2)N1CCN(c2ccccc2)CC1 (stereo not given) | 90.1* | 17.2 | -0.7 | 15.5
COc1ccc(Nc2nccc(-c3cccc(N)c3)n2)cc1 | 99.3* | -2.9 | 4.0 | -8.0
COc1ccccc1NC(=O)CSc1c2c(nc3ccccc13)CCC2 | 98.6* | 7.3 | 2.4 | 14.3
CCOc1ccc(NC(=O)C/C(C)=N/NC(=O)COc2ccc(Br)cc2C)cc1 | -4.3 | -1.9 | 0.0 | 5.0
CCN1CCN(Cc2ccc(NC(=O)c3cc(NC(=O)C(=O)c4c[nH]c5ccccc45)cc(OC)c3)cc2C(F)(F)F)CC1 | -20.0 | -26.4 | -5.4 | 1.9
CN1C(=O)/C(=C2/C=Cc3ccccc3N2CCCS(=O)(=O)O)SC1=S | 83.6* | -3.4 | -1.1 | -0.3
COc1ccc(CC(=O)N2CCN=C2SCc2ccc([N+](=O)[O-])cc2)cc1 | 99.2* | -21.4 | 0.3 | -11.8
Cc1cc(C(=O)N/N=C/c2cc([N+](=O)[O-])ccc2O)c2ccccc2n1 | -1.0 | 56.1* | 2.0 | -23.4
O=[N+]([O-])c1cc2c(cc1/C=N/n1c(-c3ccccn3)n[nH]c1=S)OCO2 | 21.2 | 9.5 | · | 81.7
CC(Sc1nc2ccccc2n1C)C(=O)Nc1ccc(N2CCOCC2)cc1 (stereo not given) | 95.0* | -7.5 | 3.6 | 8.5
CN(C)c1ccc(C(=S)NC2CCCCC2)cc1 | 5.6 | -15.0 | -0.7 | 4.9
Cc1ccc2c(c1)c1c(n2CC(O)CN2CCCCC2C)CCCC1 (stereo not given) | 95.3* | 0.6 | 2.3 | 7.7
O=C1N=C(c2ccccc2)C(c2ccccc2)N1 (stereo not given) | 99.2* | 0.6 | -2.6 | 17.8
O=C(CSc1nccn(-c2ccc3c(c2)OCCO3)c1=O)Nc1ccccc1 | · | -5.6 | 0.4 | ·
Cc1ccc(S(=O)(=O)Nc2cc(C(C(=O)OC(C)C)C(=O)C(F)(F)F)c(O)c3ccccc23)c(C)c1 (stereo not given) | 2.9 | -0.8 | 7.6 | -11.9
Cc1sc(C(C2C(=O)CC(C)(C)CC2=O)C2C(=O)CC(C)(C)CC2=O)cc1[N+](=O)[O-] | 56.1 | -2.4 | 16.7 | 9.1
O=C1OC(c2ccc(F)cc2)=C/C1=C\c1ccc(O)cc1 | 22.6 | -13.8 | 7.9 | 10.5
Cc1ccc(-n2c(C)nn(-c3ncc(C(F)(F)F)cc3Cl)c2=O)cc1 | -20.1 | -6.4 | 0.4 | 1.3
CCC(=O)Nc1nc(C)c(-c2csc(Nc3ccc(C(=O)O)cc3)n2)s1 | · | -3.9 | 0.6 | 1.6
CCN(CC)c1ccc(NC(=O)CN2CCN(c3ccc(F)cc3)CC2)cc1 | 78.9* | -2.0 | -3.6 | 4.8
Oc1ccc2ccccc2c1CN1CCCC1 | 7.9 | -3.5 | 1.5 | 14.7
COc1cc2nc(-c3ccc(Br)o3)oc(=O)c2cc1OC | 5.4 | 36.3 | 0.0 | -6.0
CN(C)c1ccc(N=c2sc3ccccc3n2C)cc1 | 98.8* | -11.2 | -0.5 | -24.1
Cc1ccc(NC(=O)CSc2nccn(-c3ccc4c(c3)OCCO4)c2=O)cc1 | 98.9* | -4.7 | 1.1 | ·
O=C(NCc1ccco1)C1CCCN1C(=O)NCc1ccccc1 (stereo not given) | -1.9 | 5.3 | 3.4 | 6.2
SMILES | ALR H2O2 inh | Cardio protect | NTR1 ag | SUMO HTRF inh
COc1ccc2oc(-c3ccccc3)cc(=O)c2c1 | · | -15.2 | · | ·
C/C(=N\Nc1cc(C)nc(NCc2ccccc2)n1)c1cccc([N+](=O)[O-])c1 | -1.1 | -1.5 | 10.1 | 2.6
CC(=O)Nc1c(Cl)cnn(-c2ccccc2)c1=O | -2.3 | -8.7 | 0.7 | ·
Cc1nnc(NC(=O)c2cc(-c3ccco3)nc3ccccc23)s1 | 0.2 | 1.3 | 1.1 | ·
O=C(CSC1=NC2(CCCCCC2)N=C1c1ccccc1)Nc1ccc2c(c1)OCCO2 | 98.1* | 13.6 | 0.9 | -22.1
CCSc1nnc(NC(=O)C2Cc3ccccc3CN2S(=O)(=O)CC)s1 (stereo not given) | 11.6 | 63.8* | 0.8 | 1.4
O=C(NCc1cccs1)C1CCN(S(=O)(=O)c2cccc3cccnc23)CC1 | 94.7* | 12.8 | -2.9 | 10.9
Cc1c(OC(C)C(=O)NCCCN2CCOCC2)ccc2c3c(c(=O)oc12)CCCC3 (stereo not given) | -4.2 | 4.0 | 0.5 | ·
O=C(O)c1cc(Cl)c(Cl)cc1C(=O)Nc1cccc2cccnc12 | 3.6 | 3.3 | 3.0 | 75.9*
Cc1nnc(SCC(=O)Nc2cc(S(=O)(=O)N3CCCC3)ccc2Cl)n1C1CC1 | -1.6 | 2.1 | -1.9 | ·
COc1ccc2[nH]c(=O)c(-c3nnn(-c4ccc(F)cc4)n3)cc2c1 | · | 56.0* | -0.3 | ·
O=C(NCc1ccco1)c1cccc(NC(=O)c2ccccc2)c1 | -12.3 | -3.8 | -1.9 | -24.4
COc1ccc(NC(=O)CSc2c3c(nc4ccccc24)CCCC3)c(OC)c1 | 99.6* | 3.2 | 6.1 | -2.4
CCOc1cc(/C=N/O)ccc1OS(=O)(=O)c1ccc(C)cc1 | 36.1 | 12.2 | -0.7 | 25.2
COc1c(C)oc2cc(O)ccc2c1=O | -1.8 | 10.5 | -1.4 | 50.2*
COc1ccc(/C=C/C(=O)c2ccccc2O)cc1CN1CCOCC1 | · | 83.5* | 0.1 | 1.2
CC1Nc2ncnc(N3CCN(c4ccccc4)CC3)c2N(Cc2ccc(Cl)cc2)C1=O (stereo not given) | 9.5 | 60.9* | 10.9 | ·
CSc1cccc(NC(=O)Nc2ccccc2C(N)=O)c1 | 91.5* | -4.2 | -0.5 | 20.5
Cc1ccc(/C=c2\sc3nc(-c4cccs4)nn3c2=O)o1 | 99.1* | -1.9 | 2.1 | 18.7
COC(=O)CSC1=C(C#N)C(c2ccc3c(c2)OCO3)C2=C(CCCC2=O)N1 (stereo not given) | 98.9* | 11.6 | 0.4 | 9.4
CCN(CC)S(=O)(=O)c1ccc(/C=C/C(=O)Nc2c(C)n(C)n(-c3ccccc3)c2=O)cc1 | 6.3 | -3.4 | 0.5 | 11.9
COc1cccc(N2CCN(S(=O)(=O)c3ccc(CN4C(=O)c5cccnc5C4=O)cc3)CC2)c1 | 1.5 | -2.5 | -0.4 | 8.8
CN(C)c1ccc(N=Nc2cccc(F)c2)cc1 | · | -9.1 | 0.8 | 8.8
CSc1cccc(NC(=O)c2ccc(NC3=NC4CS(=O)(=O)CC4S3)cc2)c1 (stereo not given) | 98.6* | 4.0 | -0.8 | -3.0
CCOC(=O)C1CCN(Cc2c(F)cccc2Cl)CC1 | 98.1* | 0.4 | -0.2 | -6.8
SMILES | ALR H2O2 inh | Cardio protect | NTR1 ag | SUMO HTRF inh
Cc1ccc(S(=O)(=O)NNc2ccccc2)c(C)c1 | 100.1* | 4.2 | · | 6.4
CCc1ccc(-c2nn(Cc3ccccc3)cc2/C=C/C(=O)O)cc1 | 79.7* | 11.6 | 0.5 | 26.2
Cc1oc2c(c(C)cc3oc(=O)c(CC(=O)NCC(=O)NCC(=O)O)c(C)c32)c1C | 30.3 | -3.7 | 0.7 | 52.6*
N=C1S/C(=C\c2ccco2)C(=O)N1c1nccs1 | · | 19.6 | 7.6 | 94.1*
CCN(CC)C(=O)CSc1nc(O)cc(=O)n1C | 72.7 | -6.0 | -0.1 | 7.2
CCOc1ccccc1C(=O)Nc1nnc(SCC(=O)N2CCCC2)s1 | · | 7.3 | · | ·
Cc1onc(-c2ccccc2)c1-c1n[nH]c(=S)n1-c1ccccc1Cl | 29.6 | 4.1 | 0.2 | -3.9

Screening data from PubChem.
